High-throughput results (PubChem BioAssay)
PP5 inh: PP5 phosphatase inhibitors, primary screen, biochemical, fluorescence; actives 0.18% (n = 320,000); purified PP5c, OMFP substrate fluorescence; inhibition, % at 6.7 µM;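 active = inhibition above the campaign's mean inhibition across all tested compounds plus 3 SD, cut at about 9.5% in these data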;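 also: 0% = DMSO only and 100% = 100 µM cantharidin control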
Target sequence (P53041 whole entry, looked up): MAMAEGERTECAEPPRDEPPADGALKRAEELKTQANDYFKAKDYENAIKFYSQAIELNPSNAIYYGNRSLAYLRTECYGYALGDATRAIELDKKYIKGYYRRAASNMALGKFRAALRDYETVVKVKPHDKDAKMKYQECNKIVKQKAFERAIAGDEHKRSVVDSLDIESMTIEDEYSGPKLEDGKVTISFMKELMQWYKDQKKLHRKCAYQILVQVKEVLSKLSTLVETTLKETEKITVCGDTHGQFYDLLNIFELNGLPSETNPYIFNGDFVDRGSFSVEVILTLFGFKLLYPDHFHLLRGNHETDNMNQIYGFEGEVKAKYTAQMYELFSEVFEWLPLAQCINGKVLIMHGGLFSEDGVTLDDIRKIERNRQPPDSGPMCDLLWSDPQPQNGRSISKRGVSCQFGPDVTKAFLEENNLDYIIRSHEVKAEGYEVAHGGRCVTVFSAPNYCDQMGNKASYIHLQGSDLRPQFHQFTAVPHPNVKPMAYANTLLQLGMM
CSC inhib: cancer stem cell viability inhibitors, primary screen, luminescence; AID 2717, 2010; inhibition, % at 7.5 µM; actives 1.1% (n = 300,000); cancer stem cell-like cells viability; in the data active = inhibition above about 75%; inconclusive = no clear call, values can overlap the other calls; tested in HMLE shEcad cells
SKKanGAS inh: S. pyogenes SKKanGAS growth inhibitors in kanamycin, primary screen, streptokinase expression inhibitor project, SKKanGAS strain, BacTiter-Glo luminescence; 6 h; inhibition, % at 7.5 µM; actives 1.3% (n = 300,000); AID 1662, 2009;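 active = mean replicate score, as percent of positive control median, at least 50; inconclusive = mean below 50 but one replicate at or above 50; inactive = mean and every replicate below 50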;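 also: strain carries kanamycin resistance gene driven by streptokinase promoter and grows in 40 µg/ml kanamycin; loss of luminescence reflects streptokinase promoter inhibition or plain growth inhibition; 0% = median of DMSO wells and 100% = positive control at its reference dose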
PP1 counter: PP1-alpha phosphatase inhibitors, primary screen, counter-screen for PP5 inhibitor project, biochemical, fluorescence, OMFP substrate, single point | Serine/threonine-protein phosphatase PP1-alpha catalytic subunit (Homo sapiens), P62136 | purified PP1alpha | inhibition, % at 6.7 µM | actives 0.9% (n = 320,000);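 active = inhibition above the mean inhibition of all tested compounds plus 3 SD, computed separately for each screening campaign, cut at about 15% in these data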
Beta cell apopt: inhibitors of cytokine-induced beta cell apoptosis, primary screen, luminescence; actives 0.8% (n = 300,000); protection from apoptosis, % (test concentration not listed); AID 435005, 2010; INS-1E cytokine-induced death, ATP luminescence, 48 h; percent of positive-control rescue, neutral wells zero;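 active = Every replicate reaches about 75%, or at least half do and their mean reaches it too, limit read from the data; inconclusive = At least half of replicates reach the limit but their mean does not; inactive = Under half of replicates reach the limit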;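 also: 0% = cytokine-treated negative control wells and 100% = positive control rescue; higher means more ATP so stronger rescue from cytokine killing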
PP1 confirm: PP1 phosphatase inhibitors, confirmation, biochemical, fluorescence, OMFP substrate, triplicate | AID 2358, 2010 | inhibition, % at 6.7 µM | actives 52% (n = 1,900) | shares compounds with PP1 counter | purified PP1alpha;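 active = mean PP1 inhibition above a set limit taken from the earlier primary screen, cut at about 15% in these data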
PP5 inh counter: PP5 phosphatase inhibition by PP1 hits, confirmation, counter-screen for PP1 inhibitor project, biochemical, fluorescence, triplicate; inhibition, % at 6.7 µM; purified PP5c, OMFP fluorescence; shares compounds with PP1 counter; actives 4% (n = 1,900);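 active = mean PP5 inhibition over triplicate wells above about 9.5% taken from the earlier PP1 screen, limit read from the data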
Active calls of the source: *; ? = inconclusive; . = no result shown. This is a sample that favours compounds with a hit; in the whole collection about 3.1% have one here.

SMILES	PP5 inh	CSC inhib	SKKanGAS inh	PP1 counter	Beta cell apopt	PP1 confirm	PP5 inh counter
CCOC(=O)c1cn(Cc2ccccc2)c(C(=O)OC(C)(C)C)c1O	3.5	51.9	4.5	22.5*	-0.1	35.9*	-4.5
Cc1ccc(NC(=O)NCC2CCN(Cc3cccc(Cl)c3)CC2)c(Cl)c1	2.0	1.4	8.9	26.8*	2.2	-6.5	-3.2
Cc1nc(SC(C(N)=O)c2ccccc2)c(C#N)c(C)c1C (stereo not given)	1.2	-17.6	-1.5	-5.5	-9.0	.	.
CCC(C)(C)NC(=O)C(c1cccn1C)N(Cc1ccc(OC)cc1)C(=O)Cn1nnc2ccccc21 (stereo not given)	-0.2	13.2	12.9	29.5*	17.6	25.5*	2.3
COc1ccc(Nc2nc(C)c3ccccc3n2)cc1	1.9	0.3	-4.3	2.4	-1.8	.	.
CCN(Cc1ccccc1)S(=O)(=O)c1ccc(C(=O)Nc2nnc(C3CC3)o2)cc1	2.8	34.0	97.6*	42.6*	6.6	34.1*	-3.9
O=C1c2cccnc2C(=O)N1c1cccc([N+](=O)[O-])c1	-2.3	-8.5	-3.2	-0.7	-2.4	.	.
COc1ccc(NC(=O)CN(C)C(=O)C23CC4CC(CC(C4)C2)C3)cc1	0.1	-8.3	0.9	-4.7	-2.5	.	.
C#CCOCCOCCOCCNc1nc(N2CCN(C(=O)CCCCCCCCCCNC(=O)[C@H]([C@@H](C)CC)n3cc(CCCCN=C(N)N)nn3)CC2)nc(N2CCN(C(=O)CCCCCCCCCCNC(=O)[C@@H]([C@H](C)O)n3cc(C)nn3)CC2)n1	2.4	7.8	.	55.5*	15.4	46.8*	1.4
O=C(ONC1=NCCCCC1)c1ccc([N+](=O)[O-])cc1	1.7	-12.1	-7.1	-4.2	-3.5	.	.
CC(=O)C1=C(O)C(=O)N(c2cc(C(C)(C)C)on2)C1c1ccc(Br)cc1 (stereo not given)	0.9	.	24.6	19.6*	-0.8	21.6*	-1.5
CC(C)(C)OC(=O)[C@H](Cc1ccccc1)NC(=O)c1nc[nH]c1C(=O)N1CCN(C(=O)OC(C)(C)C)CC1	1.6	18.2	3.1	-5.8	-3.2	.	.
CCOc1ccc(C2NC(=O)Cc3cc(OC)c(OC)cc32)cc1 (stereo not given)	-0.6	-11.3	-2.1	23.7*	2.3	-2.4	0.9
c1ccc(-c2c(-c3ccccc3)n(Cc3ccco3)c3ncnc(NCCCn4ccnc4)c23)cc1	3.7	133.2*	35.6	24.1*	17.1	14.9	3.1
CC1CCCN(S(=O)(=O)c2ccc(C(=O)Nc3nnc(C4CC4)o3)cc2)C1 (stereo not given)	6.2	27.5	?	26.4*	9.9	16.2*	-1.8
O=C(c1cc(-c2ccccc2)on1)N1CCN(c2ccccc2)CC1	5.5	62.7	-1.2	0.3	-1.5	.	.
CCOC(=O)c1c(NC(=O)C2C3CCC(O3)C2C(=O)O)sc(C)c1-c1ccc(C)cc1 (stereo not given)	32.7*	-2.0	7.0	19.9*	.	13.3	13.3*
O=C(NC(C(=O)N/N=C/c1c2ccccc2cc2ccccc12)c1n[nH]c(=O)c2ccccc12)c1ccccc1 (stereo not given)	4.0	-4.6	9.6	18.3*	7.6	16.6*	-1.9
Oc1c(C(Nc2ccccn2)c2ccccn2)ccc2cccnc12 (stereo not given)	5.9	-3.9	72.5*	71.6*	87.0*	75.8*	0.1
COc1ccccc1/C=N/Nc1cc(C)nc2ccc(C)cc12	0.7	56.8	-0.4	-3.1	-1.3	.	.
Cc1ccc(NC(=O)c2cccc(NC(=O)/C=C/c3ccco3)c2)cc1C	5.5	39.0	14.0	3.1	6.0	.	.
Cc1sc2nc(COC(=O)c3cccc(S(=O)(=O)N(C)c4ccccc4)c3)[nH]c(=O)c2c1C	0.2	2.1	7.3	20.9*	1.5	25.4*	-2.4
COc1ccc(NC(=O)c2ccccc2)c([N+](=O)[O-])c1	-1.8	6.3	-3.1	-2.5	-1.3	.	.
O=C(Cc1ccc(S(=O)(=O)N2CCOCC2)s1)N1CCN(S(=O)(=O)c2cccc(Cl)c2)CC1	0.2	22.8	-5.9	-5.0	.	.	.
Cc1ccccc1C(=O)Nc1ccc(S(=O)(=O)N2CCCC2)cc1	-0.1	3.2	14.7	1.6	3.6	.	.
SMILES	PP5 inh	CSC inhib	SKKanGAS inh	PP1 counter	Beta cell apopt	PP1 confirm	PP5 inh counter
NC(=O)CC(NC(=O)c1cccc(Br)c1)c1ccc(N2CCN(c3ccc(F)cc3)CC2)c([N+](=O)[O-])c1 (stereo not given)	1.4	-1.2	10.6	2.2	-10.5	.	.
O=S(=O)(Nc1ccc(N=Nc2ccccc2)cc1)c1ccccc1	0.5	.	2.5	-0.4	7.9	.	.
Cc1cccc2sc(NNC(=O)c3ccc(S(=O)(=O)N4CC(C)CC(C)C4)cc3)nc12 (stereo not given)	2.6	117.6*	91.7*	23.2*	110.4*	19.4*	-0.4
O=C(CN1C(=O)S/C(=C\c2ccc(Cl)cc2)C1=O)NCCCn1ccnc1	2.0	63.8	-1.8	4.3	11.7	.	.
CCCC(O)(c1ccc(OC)cc1)C(CN1CCOCC1)c1ccc(Cl)cc1 (stereo not given)	3.3	14.2	-2.8	3.6	5.0	.	.
O=c1oc2ccccc2c2oc3cc(O)c(O)cc3c12	3.9	12.8	-6.2	-0.5	1.4	.	.
Cc1sc2ncnc(N3CCC(C(=O)Nc4sc5c(c4C(N)=O)CCC(C)C5)CC3)c2c1C (stereo not given)	1.5	.	.	-2.5	8.1	.	.
O=C(Cn1cncc1-c1ccc([N+](=O)[O-])cc1)Nc1ccccc1F	3.6	-11.0	-8.2	0.9	-2.8	.	.
O=C(Nc1ccc(Nc2ccncc2)cc1)c1ccc(Nc2ccnc3ccc([N+](=O)[O-])cc23)cc1[N+](=O)[O-]	5.6	26.7	53.6*	41.4*	80.9*	-10.8	1.5
N#CCC(=O)Nc1ccc(C(=O)OCC(=O)NC2CCCc3ccccc32)cc1 (stereo not given)	.	1.1	.	.	0.7	.	.
N#CCC(=O)N/N=C/c1cc(Br)ccc1OCc1cccc2ccccc12	2.9	38.9	36.5	21.2*	11.3	-0.8	0.6
CN(C)CCCN=Cc1c(-c2ccccc2)[nH]n(-c2nc3ccccc3s2)c1=O	2.9	-20.1	19.3	25.8*	-0.1	4.2	-3.2
CCCCCCSc1cc(-c2nc3ccc(C)cn3c2NCc2ccccc2)ccc1OC	2.7	-7.0	39.4	20.5*	116.8*	9.3	3.6
CC(C)OCCCNC(=O)CCCC(=O)Nc1ccc(OCCc2ccccc2)cc1	2.4	3.8	3.9	-1.7	-0.9	.	.
Cc1cc(C)c2nc(NNC(=O)c3ccc(S(=O)(=O)N4CCCC(C)C4)cc3)sc2c1 (stereo not given)	4.2	118.6*	91.9*	21.1*	107.1*	24.4*	3.3
